Source: PubChem BioAssay
The entries come from a sample that favours hits as a whole.
TTR transcr act: increases transthyretin transcription. SH-SY5Y TTR promoter Gaussia luciferase, luminescence; 100% = recombinant luciferase protein wells. activation, % at 16.7 µM. actives 1.3% (n = 92,000). AID 1117267;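 active means activation above the mean of all tested compounds plus 3 SD, cut at about 9.5% in these data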;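 further: cells exposed to compounds for one day before reading; 0% = median of all test compound wells on the plate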
HuH7 TTR inh: HuH7 TTR transcription inhibition, counter-screen | shares compounds with TTR transcr act | HuH7 TTR promoter-Gaussia luciferase reporter, luminescence | inhibition, % at 16.7 µM | actives 4% (n = 1,100) | AID 1117279;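 active means average inhibition above the solvent-only control wells' mean plus 3 SD, cut at about 15% in these data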;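 further: 0% = cells with DMSO only and 100% = cells with inhibitor control FD; inhibitors lower well luminescence so higher value means more inhibition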
TTR act confirm: human TTR transcription activation, confirmation; shares compounds with TTR transcr act; SHSY5Y TTR promoter Gaussia luciferase, luminescence; 100% = purified Lucia enzyme wells, no cells; activation, % at 16.7 µM; 1,100 tested, under 10 active; AID 1117280;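 active means mean activation above a set limit taken from the earlier primary screen, cut at about 11% in these data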;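 further: 0% = DMSO-treated cells and 100% = recombinant Lucia luciferase without cells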
Numbers without * were called inactive.

SMILES | TTR transcr act | others
c1ccc(N2C3C4CC(C5CCCC54)C32)cc1 (configuration not stated) | 0.4
CC(C)(C)C(=O)N1Cc2cc(-c3cccc(F)c3)ccc2-n2nncc2C1 | -1.0
COC(=O)C1=C(c2ccc(OC(F)(F)F)cc2)C[C@@H]2CC[C@H]1N2C(=O)NCC1CC1 | -1.4
COC(=O)C1=C(c2ccc3ccccc3c2)C[C@@H]2CC[C@H]1N2C | -2.6
CCC(=NCc1cccnc1)c1c(O)n(-c2ccccc2)c(=O)[nH]c1=O | 1.6
OCCN1C2CCC1CC(O)(c1ccc(F)cc1)C2 (configuration not stated) | 1.8
COC(=O)C1=C(c2cc3ccccc3s2)C[C@@H]2CC[C@H]1N2C | 14.3*
CC(C(=O)c1c[nH]c2ccccc12)N1CCOCC1 (configuration not stated) | 2.1
O=c1ccc2c(O)c3ccoc3cc2o1 | -1.5
NP(=O)(Nc1ccccc1)Nc1ccccc1 | 0.3
COC(=O)[C@@]1(O)c2c(oc3cccc(O)c3c2=O)C=C[C@H]1O | -1.0
Cc1nc2ccccc2c(=O)n1/N=C/c1cc(Br)cc(Br)c1O | 0.3
CC1CCCN(C(=O)CN2C3CCC2CC(O)(c2ccc(F)cc2)C3)C1 (configuration not stated) | 0.2
O=C1c2ccccc2-n2nnnc2C2c3ccccc3-n3nncc3CN12 (configuration not stated) | -1.1
CCC(=O)c1ccc(OCC(=O)N2CCN(CC(=O)Nc3ccccc3C(F)(F)F)CC2)cc1 | -1.0
CNC(=O)C[C@H]1CC[C@@H]2NC[C@H](O)COC[C@H]2O1 | 1.0
CN1CC[C@]23c4c5ccc(OC6OC(C(=O)O)[C@@H](O)C(O)[C@H]6O)c4OC2C(O)C=CC3[C@H]1C5 (some centres not stated) | -0.8
Cc1ncc2n1-c1ccc(Cl)cc1C(c1ccccc1F)=NC2 | -2.0
CC/C(=N\Nc1ccccc1)c1c(O)n(-c2ccc(OC)cc2)c(=O)[nH]c1=O | 0.8
CC1=C(O)C(=O)C=C2C1=CC=C1C2(C)CCC2(C)C3CC(C)(C(=O)O)CCC3(C)CCC12C (configuration not stated) | -6.9
CCOP(=O)(Nc1ccc2c(c1)C(=NNC(N)=S)c1ccccc1-2)OCC | 1.7
Cc1cccc(-n2c(O)c(/C=C/C=Nc3ccccc3)c(=O)[nH]c2=O)c1 | 1.8
Cc1cccn2c(NCC3CCCO3)c(C(C)C)nc12 (configuration not stated) | 27.0* | HuH7 TTR inh=9.2;TTR act confirm=-0.7
C[C@H](NC(=O)OCc1ccccc1)[P+](=O)O | 0.3
CCC(=NCCCn1ccnc1)c1c(O)n(-c2ccc(OC)cc2)c(=O)[nH]c1=O | 16.6* | HuH7 TTR inh=-9.6;TTR act confirm=0.7
SMILES | TTR transcr act | others
CC1CCSP(=O)(Oc2ccccc2)O1 (configuration not stated) | 3.3
c1cnc(OCCN2CC2)cn1 | 2.5
O=C(c1ccccc1)N1CCC2(CC1)OCCO2 | 0.2
COC(=O)C1=C(c2ccc(OC(F)(F)F)cc2)C[C@@H]2CC[C@H]1N2C(=O)NC1CC1 | 10.2* | HuH7 TTR inh=-9.4;TTR act confirm=-0.2
COC12CCC3(CC1C(C)(O)C(C)(C)C)[C@H]1Cc4ccc(O)c5c4[C@@]3(CCN1CC1CC1)C2O5 (some centres not stated) | -0.1
COc1ccc(-n2c(C)cc(C(=O)C[N+]34CCN(CC3)CC4)c2C)cc1 | 9.9* | HuH7 TTR inh=-8.4;TTR act confirm=2.7
O=C(Cc1ccccc1)OCCN1CCOCC1 | -1.6
COC(=O)C1=C(c2ccc(F)cc2OCc2ccccc2)C[C@@H]2CC[C@H]1N2C(=O)NCC1CC1 | 1.3
CC(=O)N1Cc2cnnn2-c2ccccc2C1C#N (configuration not stated) | 1.3
COC(=O)C1=C(c2ccc(OC)c(OC)c2)C[C@@H]2CC[C@H]1N2C(=O)NCCNC(C)=O | -3.2
Cc1c(Br)c(=O)oc2cc(OCC(=O)N3C[C@H]4C[C@@H](C3)c3cccc(=O)n3C4)ccc12 | 0.2
CN1CC[C@]23c4c5ccc(O)c4OC2C(O)C=CC3[C@H]1C5 (some centres not stated) | 2.1
CC[C@H](OC(C)=O)C(C[C@H](C)N(C)C)(c1ccccc1)c1ccccc1 | -0.8
CN1C2CCC1CC(=NO)C2 | 26.5* | HuH7 TTR inh=-10.4;TTR act confirm=-0.3
O=C1CC(=O)N(c2ccc(Cl)cc2)C(=O)N1 | 0.5
O=C(Nc1ccc(F)cc1)N1Cc2ccccc2-n2nncc2C1 | 2.4
Cc1cc(O)c2c(c1)C(=O)[C@@]13C(=C2O)C(=O)[C@H]2C(O)[C@@H]1[C@H]1C(O)[C@@H]3C(=O)C3=C(O)c4c(O)cc(C)cc4C(=O)[C@@]312 (some centres not stated) | -1.8
Cc1cccc(N=Cc2c(O)n(-c3ccccc3C)c(=O)[nH]c2=O)c1 | 12.7* | HuH7 TTR inh=2.3;TTR act confirm=-1.5
CC(Cc1ccccc1)NC(=O)CCCCC(=O)NC(C)Cc1ccccc1 (configuration not stated) | -0.8
O=C(C(=O)N1CCC2(CC1)OCCO2)c1c[nH]c2ccccc12 | 10.5* | HuH7 TTR inh=-6.6;TTR act confirm=0.1
CCn1c(C)c(C(=O)O)c2cc(OC)ccc21 | -1.3
O=C1NC(=O)C(Cc2ccccc2)(Cc2ccccc2)C(=O)N1 | 0.5
c1coc(CN2Cc3ccccc3-n3nncc3C2)c1 | -0.5
O=C(CCc1ccccc1)N1Cc2cc(-c3ccccc3)ccc2-n2nncc2C1 | 0.6
CC(C)(C)Cc1nnc(NC(=O)COc2ccc(Cl)cc2Cl)o1 | 2.0
SMILES | TTR transcr act | others
COCCNC(=S)N1Cc2ccccc2-n2nncc2C1 | 2.1
CCOC(=O)[C@]12Cc3cc(Cl)ccc3[C@H]1N(C(C)C)C(=O)c1ccccc12 | -6.1
CCc1ccccc1N1C(=O)CC(=O)NC1=O | 9.8* | HuH7 TTR inh=-7.9;TTR act confirm=0.3
O=c1[nH]c2ccccc2n1C1CCN(C(c2cccs2)c2nnnn2-c2ccc3c(c2)OCCO3)CC1 (configuration not stated) | -4.8
COc1ccccc1-n1c(-c2ccc(C)cc2)nc2ccccc2c1=O | 8.6
Cn1cc(P(=S)(c2ccccc2)c2ccccc2)c2ccccc21 | 6.9
CC(=O)OC1C=CC2[C@H]3Cc4ccc(O)c5c4[C@@]2(CCN3C)C1O5 (some centres not stated) | 16.8* | HuH7 TTR inh=-9.4;TTR act confirm=0.1
COC(=O)C1=C(c2ccc(F)cc2OCc2ccccc2)C[C@@H]2CC[C@H]1N2C(=O)NCc1ccccc1 | -2.6
COc1ccc2c3c1OC1[C@H](O)CCC4[C@@H](C2)N(C)CC[C@]314 (some centres not stated) | 1.1
CS(=O)(=O)c1ccc(C2=C(CNC(=O)c3cccs3)[C@H]3CC[C@@H](C2)N3Cc2ccco2)cc1 | -0.3
O=C(c1ccc2c(c1)N(Cc1ccc(F)cc1)CCS2)N1CCC2(CC1)OCCO2 | 4.8
CCCCCOc1ccc(C)cc1CN(CCCl)CCCl | -0.6
COC(=O)C1=C(c2ccc(OC(F)(F)F)cc2)C[C@@H]2CC[C@H]1N2C(=O)NCCO | 1.6
COc1ccc2c3c1OC1C(=O)CC[C@@]4(O)[C@@H](C2)N(C)CC[C@]314 (some centres not stated) | 1.5
COc1ccc2c(c1O)C13CCN(C)C(C2)C1CCC(=O)C3 (configuration not stated) | 24.4* | HuH7 TTR inh=-7.7;TTR act confirm=2.6
OC1(c2ccc(F)cc2)CC2CCC(C1)N2Cc1nnnn1C1CCCCC1 (configuration not stated) | 23.4* | HuH7 TTR inh=-10.3;TTR act confirm=1.3
CC(C)(C)NC(=S)N1Cc2ccccc2-n2nncc2C1 | 3.4
c1cc(OCCN2CC2)ccn1 | 10.3* | HuH7 TTR inh=0.9;TTR act confirm=-0.3
